Most compounds without a hit are left out; they make up all but 3.9% or so of the library.
CASP6 VEID inh – human caspase-6 inhibitors, primary screen, biochemical, VEID-R110 fluorescence, single point, set 2 | P55212 | purified caspase-6, Z-VEID-R110 cleavage fluorescence | inhibition, % at 12.5 µM | actives 0.53% (n = 350,000);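 active means mean inhibition across replicates at least about 35%, with every replicate also reaching that limit, limit read from the data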;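 further: 0% = median of neutral control wells and 100% = no fluorescence left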
N-glyco inh – increase of ERlucT glycosylation luciferase signal, primary screen, N-linked glycosylation inhibitor project, D54 ERlucT cells, luminescence, set 2. D54 ERlucT glycosylation luciferase reporter, 24 h; percent of 100 nM tunicamycin response. reporter increase, % at 12.5 µM. actives 0.23% (n = 360,000);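 active means mean luciferase reporter signal, scaled so untreated is 0 and the glycosylation-blocking control 100, at or above a set limit in every replicate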;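 further: luciferase carries N-glycosylation sites so blocking glycosylation raises the light; 0% = median of neutral control wells and 100% = median of 100 nM tunicamycin wells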
ALR inh – inhibitors of human ALR sulfhydryl oxidase, primary screen, biochemical, H2O2 detection, HRP-luminol luminescence, single point | purified ALR, DTT oxidation | actives 3.8% (n = 290,000) | inhibition, % (concentration not given with the values);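 active means mean replicate inhibition above about 79%, with every replicate also reaching it, limit read from the data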
SUMO Mot1 rescue – yeast Mot1-301 growth rescue at high temperature, primary screen, SUMOylation pathway inhibitor project, S. cerevisiae, ATP luminescence, 38.5C; AID 2716, 2010; actives 1% (n = 320,000); S. cerevisiae Mot1-301 growth rescue; percent above DMSO median, 100 means doubled; growth rescue, % at 18.8 µM;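 active means every valid replicate shows activation above 250% relative to neutral control wells; inactive means the rest, any valid replicate at or below 250%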;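 further: OY570 slx delta 5 strain wells were the positive control but not used for scaling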
CDK5 p35 inh – inhibitors of human CDK5/p35 kinase, primary screen, biochemical, single concentration; Cyclin-dependent kinase 5 (Homo sapiens) + Cyclin-dependent kinase 5 activator 1 (Homo …; Recombinant CDK5/p35, ADP-Glo luminescence, 60 min; inhibition, % at 10 µM; actives 0.01% (n = 330,000); AID 488839, 2010;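 active means highest replicate inhibition of at least 50% and at least 75% of replicates reaching 50%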;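 further: plate controls were DMSO neutral control for no effect and GW8510 at 10 µM for full effect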
Target sequence (Q00535 whole entry, looked up): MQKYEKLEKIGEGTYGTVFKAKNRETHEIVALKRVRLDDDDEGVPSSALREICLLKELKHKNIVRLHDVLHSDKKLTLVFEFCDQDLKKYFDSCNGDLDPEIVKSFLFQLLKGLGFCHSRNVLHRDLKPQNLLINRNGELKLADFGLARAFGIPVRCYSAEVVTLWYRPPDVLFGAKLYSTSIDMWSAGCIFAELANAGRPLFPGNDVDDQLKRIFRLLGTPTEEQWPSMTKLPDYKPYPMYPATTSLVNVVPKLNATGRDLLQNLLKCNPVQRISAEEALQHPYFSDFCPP
Target sequence (Q15078 whole entry, looked up): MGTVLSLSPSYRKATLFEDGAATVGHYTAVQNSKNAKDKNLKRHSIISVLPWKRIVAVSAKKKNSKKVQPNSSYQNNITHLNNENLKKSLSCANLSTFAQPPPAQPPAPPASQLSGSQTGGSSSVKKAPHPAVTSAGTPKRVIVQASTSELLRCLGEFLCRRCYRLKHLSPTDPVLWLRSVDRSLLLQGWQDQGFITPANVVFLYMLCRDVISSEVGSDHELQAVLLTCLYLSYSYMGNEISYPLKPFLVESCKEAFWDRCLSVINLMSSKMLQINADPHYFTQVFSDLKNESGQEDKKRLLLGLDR
NSD2 HMT inh – NSD2 histone methyltransferase inhibitors, primary screen, biochemical, AlphaScreen, single concentration, set 2; NSD2 peptide methylation, 120 min; actives 0.54% (n = 310,000); inhibition, % at 12.5 µM; AID 743445, 2014; Histone-lysine N-methyltransferase NSD2 (Homo sapiens), O96028; in the data active means inhibition above about 50%
Starred values were filed as active, the others as inactive; nt = no result shown; ! = not active in a repeat.

SMILES | CASP6 VEID inh | N-glyco inh | ALR inh | SUMO Mot1 rescue | CDK5 p35 inh | NSD2 HMT inh
Cc1cccc(N2C(=O)NC(=O)/C(=C/c3ccc(-c4ccc(C(=O)O)c(Cl)c4)o3)C2=O)c1 | nt | nt | 51 | -4 | nt | nt
C=CCn1c(O)c(C(CC)=NC(C)c2ccccc2)c(=O)[nH]c1=O (stereo unspecified) | nt | 26* | -1 | 2 | 2 | 0
c1ccc2c(c1)[IH]c1ccccc1-2 | -1 | 54* | nt | nt | 2 | nt
O=C(Cc1ccccc1)N1CC2(C1)[C@@H](c1ccccc1)[C@@H](CO)N2Cc1cccc(F)c1 | 0 | nt | nt | nt | nt | nt
COC(=O)[C@H]1[C@H](CO)[C@H]2Cn3c(ccc(-c4ccccc4F)c3=O)[C@@H]1N2C(=O)C1CC1 | 0 | nt | nt | nt | nt | nt
O=C(O)c1cccc2c1NC(C(=O)O)C1CC(Sc3ccccc3[N+](=O)[O-])C(Cl)C21 (stereo unspecified) | nt | -1 | 18 | -5 | -2 | 31
O=C1C(Cl)=CC(=Nc2ccc(O)cc2)C=C1Cl | 40* | 3 | 99* | -2 | 6 | nt
CCOC(=O)c1cc(CC)sc1/N=C/C1C(=O)NC(=S)NC1=O | 3 | 2 | 97* | 109 | 0 | -1
C[CH2][Hg][S]c1ccccc1C(=O)O | 49* | 63* | 11 | 355* | 2 | nt
O=C1NC(=S)NC(=O)C1=Cc1cccn1-c1ccc(O)cc1 | 88* | -1 | nt | nt | 0 | nt
COC(=O)C[C@@H]1CC[C@H]2NC[C@H](O)COC[C@@H]2O1 | -2 | nt | nt | nt | nt | nt
Cc1cc(=O)oc2cc3c(cc12)CCCN3 | -1 | 2 | 93* | -14 | 0 | -4
CN(C)c1ccc(/C=C2/C(=N\O)C3CCN2CC3)cc1 | 4 | 0 | 99* | 8 | -6 | 4
CN(C)P(=O)(C(Cl)=C(N1CCCCC1)N1CCCCC1)N(C)C | -15 | 23 | 98* | -13 | 3 | 0
Cc1cccc(S(=O)(=O)N2[C@@H]3c4ccc(-c5ccncc5)c(=O)n4C[C@H]2[C@H](CO)[C@H]3C(=O)O)c1 | 3 | nt | nt | nt | nt | nt
CCN1[C@@H]2Cn3c(ccc(-c4cccc(OC)c4)c3=O)[C@H]1[C@@H](C(=O)OC)[C@@H]2CO | -3 | nt | nt | nt | nt | nt
COc1cccc(-n2c(/C=C/c3ccc(O)c(O)c3)nc3ccccc3c2=O)c1 | 25 | 1 | 91* | 49 | 1 | 13
CC(Cc1ccccc1)NC(N)=O (stereo unspecified) | 0 | 2 | -42 | -28 | 1 | -1
C/C=C/c1ccc(C2[C@@H]3CN(Cc4cccc(F)c4)C[C@H]2N3)cc1 (stereo partly specified) | 0 | nt | nt | nt | nt | nt
CCCCn1nnnc1C(CCSC)N1CCC(n2c(=O)[nH]c3ccccc32)CC1 (stereo unspecified) | 50* | -1 | nt | nt | nt | nt
CN(C)c1ccc(NC(=O)CN2C(=O)CN=C(c3ccccc3)c3cc(Cl)ccc32)cc1 | -10 | 1 | 89* | 32 | 0 | nt
O=C(/C=C/c1ccccc1)c1c(O)n(CCc2ccccc2)c(=O)[nH]c1=O | 5 | 5 | -12 | -17 | -1 | -2
COc1ccc(-c2ccc3n(c2=O)C[C@@H]2[C@@H](CO)[C@H](C(=O)O)[C@H]3N2C(=O)c2ccccc2F)cc1 | -1 | nt | nt | nt | nt | nt
CN(C)c1ccc(/C=C/c2cc[n+](C)c3ccccc23)cc1 | -18 | 39*! | nt | nt | 12 | 62*
CCOc1ccc2nc(N=Nc3c(O)[nH]c(=S)[nH]c3=O)sc2c1 | 0 | -4 | 96* | 1 | 1 | 19
SMILES | CASP6 VEID inh | N-glyco inh | ALR inh | SUMO Mot1 rescue | CDK5 p35 inh | NSD2 HMT inh
N/C(=N\[N+](=O)[O-])N/N=C/c1ccc(O)cc1 | 4 | 3 | 97* | 4 | 1 | 2
Cc1cc(C)c2c(c1)-c1cc(C)nn1C(c1cccnc1)N2 (stereo unspecified) | 3 | 5 | 99* | 47 | 1 | nt
C[C@H]1CN([C@@H](C)CO)C(=O)CCCn2nncc2CO[C@@H]1CN(C)C(=O)Oc1ccc2ccccc2c1 | 3 | nt | nt | nt | nt | nt
CC1N=C(c2ccccc2Cl)c2cc(Br)ccc2NC1=O (stereo unspecified) | 4 | 0 | -4 | 11 | -2 | -2
O=C(O)C12C3CCCC1C32c1ccccc1 (stereo unspecified) | nt | 2 | 99* | -7 | -1 | -4
CC(C)c1ccc(N=Nc2c(O)[nH]c(=O)[nH]c2=O)cc1 | -6 | 0 | -4 | -16 | 1 | 1
Cn1nc(N)c2c1N=P(N1CCOCC1)(N1CCOCC1)N=C2c1ccccc1 | nt | -1 | 12 | 111 | 3 | -2
CC[n+]1c(-c2ccccc2)c2cc(N)ccc2c2ccc(N)cc21 | 99* | -14 | nt | nt | 0 | 178*
Cc1cc(O)c2c(C)c(CC(=O)N3C[C@H]4C[C@@H](C3)c3cccc(=O)n3C4)c(=O)oc2c1 | 0 | -1 | 85* | 5 | 0 | nt
CC=Cc1ccc2n(c1=O)C[C@H]1[C@H](CO)[C@@H](C(=O)OC)[C@@H]2N1CC1CCCC1 (mixture of isomers) | 0 | nt | nt | nt | nt | nt
COc1ccc(-c2ccc([C@@H]3[C@H]4CN(C(=O)Cc5ccccc5)CCCCN4[C@H]3CO)cc2)cc1 | -3 | nt | nt | nt | nt | nt
C[n+]1ccc(-c2ccccc2)c2ccccc21 | 0 | 4 | -24 | 10 | 0 | nt
O=Cc1cn(Cc2c(F)cccc2Cl)c2ccccc12 | 1 | -6 | nt | 7 | 0 | -2
CC(=O)Nc1ccccc1C(=O)OCC(=O)c1ccccc1Cl | nt | 2 | -12 | -3 | 1 | -3
COC(=O)[C@@H]1[C@@H](CO)[C@@H]2Cn3c(ccc(C4=CCCCC4)c3=O)[C@H]1N2C(=O)Cc1ccccn1 | 0 | nt | nt | nt | nt | nt
CC(C)CC#Cc1ccc([C@H]2[C@@H](CO)N3CCCCN(C(=O)Cc4ccccn4)C[C@H]23)cc1 | -3 | nt | nt | nt | nt | nt
CC=Cc1ccc2n(c1=O)C[C@@H]1[C@@H](CO)[C@H](C(=O)OC)[C@H]2N1C(=O)CC1CC1 (mixture of isomers) | -2 | nt | nt | nt | nt | nt
Cc1ccc(Cn2cc(C=O)c(-c3ccc(C)cc3)n2)cc1 | 2 | -2 | 90* | 83 | 2 | 8
O=C1NC(=S)N(c2ccccc2)C(=O)/C1=C/c1ccco1 | 95* | 1 | 99* | 7 | nt | nt
CCCN1[C@@H]2c3ccc(-c4ccccc4)c(=O)n3C[C@H]1[C@H](CO)[C@H]2C(=O)OC | 2 | nt | nt | nt | nt | nt
O=C1Nc2ccc(Br)cc2C(c2ccccc2Cl)=NC1O (stereo unspecified) | 4 | -1 | -9 | 574* | 0 | nt
COc1ccc(CN2C(=O)NC(=O)/C(=C/c3ccc([N+](=O)[O-])s3)C2=O)cc1 | 44* | 4 | -9 | -28 | -7 | 36
